# Measured values from the supplement of paper PMC12636033.
# ± gives the standard deviation of the averaged measurements. The full ranking holds about 33,000 sequences; the median of “E-score (rank enrichment, -0.5 to 0.5)” is about -0.0075, and the highest 2% start at about 0.23. The sample holds the highest values, similar sequences and a random draw of the others, so the mix is not that of the screen.
# Tested on: WT Max(13-93) synthetic (M65Nle)
# Experiment: PBM 8-mer E-score (E-score (rank enrichment, -0.5 to 0.5)); higher = stronger preferential binding
# Method: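 Protein binding microarray (universal PBM chip covering all 10-mers in fixed probe flanks) with chemically synthesized human Max(13-93) bHLH-LZ analogs (not full-length Max) bearing noncanonical residues (hArg, Tha, Aib, Nle at 65) and aromatic Cys staples. Read-out per 8-mer (and its reverse complement): E-score (rank-based enrichment, -0.5 to 0.5) and Z-score of median probe intensity.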
row,Sequence,PBM 8-mer E-score
1,GAAACAAC,0.034 ± 0.041
2,GAGCCGGC,-0.26 ± 0.041
3,AACGCGTA,0.0664 ± 0.023
4,CGCGGCAA,-0.139 ± 0.079
5,CAGGCGAC,-0.124 ± 0.082
6,CAACGTGG,0.172 ± 0.03
7,CGTGCCGC,0.0425 ± 0.15
8,CATGTTTC,0.192 ± 0.017
9,AGATACAG,0.134 ± 0.061
10,ATACAAAT,0.249 ± 0.035
11,CAAACACC,0.118 ± 0.15
12,CAACTCGG,-0.13 ± 0.11
13,TCCTTTCA,0.177 ± 0.086
14,ACGAGGCC,-0.0195 ± 0.14
15,ATTTCAAG,0.112 ± 0.2
16,ACAAGCAA,0.239 ± 0.01
17,ACGTGCGC,0.279 ± 0.03
18,GCTGCGAC,-0.219 ± 0.069
19,ACGTGCAG,0.325 ± 0.063
20,TTACATAA,0.136 ± 0.048
21,GAACCTAA,-0.143 ± 0.099
22,AACGAAGC,-0.00685 ± 0.13
23,ACGACCAA,-0.0717 ± 0.22
24,CGATATAA,0.281 ± 0.046
25,ACCATTAA,0.284 ± 0.11

row,Sequence,PBM 8-mer E-score
1,AAATATGT,0.124 ± 0.078
2,ATATGACA,0.263 ± 0.014
3,CAAGGCTA,-0.0688 ± 0.18
4,ACGCATGG,0.243 ± 0.026
5,GGTGGTAA,0.11 ± 0.1
6,GGGTGTTA,-0.0337 ± 0.14
7,TCTAATAA,0.272 ± 0.069
8,TGCGTACA,0.188 ± 0.13
9,AGGTTTTG,0.0094 ± 0.025
10,AAGCACAA,0.0693 ± 0.08
11,CGCAGGCA,-0.131 ± 0.12
12,CACCACCA,-0.0146 ± 0.046
13,GCACGTTA,0.194 ± 0.078
14,CAACACGC,0.195 ± 0.0099
15,GACAATAC,0.202 ± 0.02
16,TATTACAA,0.181 ± 0.024
17,AAATCTCG,0.017 ± 0.054
18,ATATATGA,0.0913 ± 0.21
19,ATCCACAA,0.0288 ± 0.05
20,ACGTGTAT,0.4013 ± 0.0019
21,ACCGTAAT,-0.00988 ± 0.068
22,CGATCGAG,-0.26 ± 0.069
23,ACACGCAT,0.159 ± 0.043
24,TCATCACA,0.116 ± 0.011
25,AACGTGAA,-0.0163 ± 0.062

row,Sequence,PBM 8-mer E-score
1,AGGGAATC,-0.0163 ± 0.031
2,CCGTGACA,0.00228 ± 0.054
3,ACGTGACA,0.366 ± 0.014
4,CTTGCGTA,0.0635 ± 0.052
5,TGTATTAA,0.173 ± 0.026
6,CCGAAACC,-0.199 ± 0.026
7,ACAGTGTG,0.116 ± 0.011
8,ACAACACG,0.261 ± 0.034
9,CATGTGAA,0.249 ± 0.059
10,CTCGAATA,-0.174 ± 0.064
11,GGCAGATA,0.116 ± 0.062
12,AACGACGA,-0.113 ± 0.23
13,CGTAGCGC,-0.0505 ± 0.038
14,AAATATTA,0.219 ± 0.04
15,AGATTGGG,0.0796 ± 0.049
16,CCATGATA,0.0793 ± 0.032
17,TGCCAGAA,-0.0686 ± 0.042
18,AGACTGGC,-0.174 ± 0.07
19,TGCCGGAA,-0.154 ± 0.028
20,GTATAAAA,0.2289 ± 0.0018
21,AAAAATAC,0.2 ± 0.033
22,CACGTGAA,0.388 ± 0.053
23,ACACATAT,0.202 ± 0.041
24,CTGGGTAC,-0.201 ± 0.15
25,ACTCTCTG,-0.0092 ± 0.11

row,Sequence,PBM 8-mer E-score
1,AAATGTGA,0.026 ± 0.14
2,CGTGGAAC,-0.0332 ± 0.0099
3,TAATGGTA,0.0384 ± 0.1
4,GATTCATA,-0.0144 ± 0.0027
5,AGTGTTCC,-0.151 ± 0.007
6,ACATGTAC,0.29 ± 0.009
7,CATAATAG,0.241 ± 0.027
8,GTTAAGTA,0.0433 ± 0.015
9,ACATGTGG,0.36 ± 0.049
10,ACATAAAT,0.249 ± 0.026
11,ACGTTGTC,0.232 ± 0.011
12,ATAATTAA,0.22 ± 0.13
13,CACGCGGC,0.323 ± 0.0093
14,CAGAGGTA,0.0024 ± 0.058
15,ACGCGCCA,0.0474 ± 0.11
16,CCCGCTAC,0.047 ± 0.0079
17,AATAAATA,0.168 ± 0.017
18,CGTGTTTA,0.274 ± 0.019
19,AACGTGCT,0.181 ± 0.038
20,TATGATCA,0.0122 ± 0.2
21,CCGCAGAG,-0.0777 ± 0.023
22,CGCACAGA,-0.00527 ± 0.17
23,GTACATAA,0.236 ± 0.0032
24,ATAACATG,0.231 ± 0.01
25,ATCACGCA,0.0746 ± 0.08

row,Sequence,PBM 8-mer E-score
1,ATTTTCGG,0.129 ± 0.056
2,GAGAAAAC,-0.0792 ± 0.0078
3,ATCGTCTG,-0.0768 ± 0.04
4,ACCACCTC,0.0118 ± 0.00067
5,CACACGAC,0.13 ± 0.11
6,TAAAGTAA,0.05 ± 0.016
7,CGAACTTC,-0.102 ± 0.023
8,GTGTGAAA,0.1684 ± 0.00099
9,CCATGTAG,0.14 ± 0.045
10,AAACTATA,0.144 ± 0.062
11,ATCACGAA,0.0216 ± 0.013
12,CATGCTAG,0.241 ± 0.034
13,ATGATGCC,-0.00394 ± 0.018
14,ATCACGCG,0.262 ± 0.0089
15,TAGTCCCA,-0.054 ± 0.018
16,GTTTTGCA,0.108 ± 0.019
17,ATAACCAC,0.288 ± 0.07
18,CCGCGTAA,-0.0539 ± 0.056
19,AAGTTAAG,-0.0928 ± 0.093
20,CCATGGTC,0.0328 ± 0.1
21,CTGTGTTA,0.0459 ± 0.023
22,ACATGTGA,0.389 ± 0.00049
23,ATTAATAG,0.263 ± 0.1
24,GTGTATTA,0.247 ± 0.035
25,AGCGATGA,-0.182 ± 0.065

row,Sequence,PBM 8-mer E-score
1,GTGAATCA,-0.115 ± 0.022
2,CCAGGAGC,-0.312 ± 0.0027
3,AAGGGCGT,-0.0104 ± 0.031
4,ATGCCCGC,0.00379 ± 0.056
5,GTCATAAA,0.282 ± 0.021
6,ATTAAACC,0.0834 ± 0.057
7,AAACGTTC,0.138 ± 0.043
8,ACGTTAGG,0.107 ± 0.099
9,ACTGTGTC,-0.00876 ± 0.03
10,GCATGATA,0.273 ± 0.01
11,AATAATAG,0.14 ± 0.12
12,ACCAAAGA,0.003 ± 0.046
13,AATAACTA,0.125 ± 0.0044
14,AAAACACG,0.193 ± 0.049
15,CGTATACC,-0.109 ± 0.063
16,CTTATAGC,-0.0275 ± 0.032
17,GATTCCAC,-0.0239 ± 0.16
18,AATAAAAG,0.206 ± 0.037
19,ATGTCATA,0.1682 ± 0.0013
20,CATGCATG,0.261 ± 0.073
21,GTATAAAC,0.097 ± 0.035
22,GCGTGTGA,0.201 ± 0.034
23,CCCCTCCG,0.044 ± 0.086
24,CTGTTAAC,-0.00712 ± 0.14
25,ACGTGAGG,0.1604 ± 0.0013

row,Sequence,PBM 8-mer E-score
1,CCTGCCGC,-0.2994 ± 0.0014
2,TGTTTCAA,0.241 ± 0.011
3,ATAACCGA,-0.0219 ± 0.011
4,CAAACAGG,0.0276 ± 0.019
5,AGCTCAAA,-0.101 ± 0.07
6,CATGCAAG,0.0946 ± 0.011
7,CTAAAGCA,0.0761 ± 0.037
8,GGATAAAA,0.116 ± 0.12
9,ATTGTAGA,0.302 ± 0.0094
10,AAGTGGTG,-0.0214 ± 0.11
11,ATATTTAC,0.23 ± 0.07
12,GAGATACA,0.0679 ± 0.025
13,ACGTTTAG,0.0123 ± 0.031
14,AGTGGCAC,0.0667 ± 0.064
15,CGTATCCC,-0.27 ± 0.076
16,CTAAATTA,0.0753 ± 0.031
17,CGGAAAGC,-0.0958 ± 0.16
18,GGCTGCCC,-0.212 ± 0.043
19,ATGTGTTC,0.106 ± 0.0063
20,GTAACAAA,0.126 ± 0.0055
21,ATGGTAAG,0.12 ± 0.15
22,ATAAAAAG,0.283 ± 0.11
